Bioassay records: PubChem BioAssay, several laboratories
The list is not random: actives were taken first. Their share in the collection is about 5.4%.
Calb FLC: C. albicans growth modulation with fluconazole; growth inhibition, % (concentration not given with the values); 0.57% of 300,000 active; C. albicans CaCi-2 (fluconazole-resistant clinical isolate) + fluconazole, Alamar Blue growth, 48 h;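 active = growth inhibition above about 58% in most replicates, limit read from the data, passing the limit was not always enough; inconclusive = exactly half the replicates above a set limit; inactive = most replicates below a set limit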;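 note: all wells also contain fluconazole at 8 µg/ml as a sub-toxic cotreatment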
CSC inhib: blocks cancer stem cells; AID 2717; 1.1% of 300,000 active; cancer stem cell-like cells viability, luminescence; inhibition, % at 7.5 µM; in the data active = inhibition above about 75%; inconclusive = no clear call, values can overlap the other calls; tested in HMLE shEcad cells
PP5 primary: blocks human protein phosphatase 5 activity; P53041; purified PP5c, OMFP substrate fluorescence; inhibition, % at 6.7 µM; 0.18% of 320,000 active;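 active = inhibition above the campaign's mean inhibition across all tested compounds plus 3 SD, cut at about 9.5% in these data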
ALR inh: blocks human ALR sulfhydryl oxidase activity. P55789. inhibition, % (no concentration beside the values). purified ALR, DTT oxidation, H2O2 HRP-luminol luminescence. 3.8% of 290,000 active;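 active = mean replicate inhibition above about 79%, with every replicate also reaching it, limit read from the data; inconclusive = only one of the two criteria met; inactive = mean below limit and not every replicate reaching it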
Target sequence (P55789 whole entry, looked up): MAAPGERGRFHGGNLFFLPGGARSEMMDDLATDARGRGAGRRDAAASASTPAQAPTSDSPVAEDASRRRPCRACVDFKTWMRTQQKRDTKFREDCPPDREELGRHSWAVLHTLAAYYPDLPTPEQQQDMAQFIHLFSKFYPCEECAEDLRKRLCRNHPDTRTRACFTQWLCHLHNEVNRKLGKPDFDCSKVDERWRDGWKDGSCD
PP1 inh: counter-screen for PP5 inhibitors: inhibitors of human PP1-alpha; 0.9% of 320,000 active; P62136; purified PP1alpha, OMFP fluorescence; AID 2235; inhibition, % at 6.7 µM;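 active = inhibition above the mean inhibition of all tested compounds plus 3 SD, computed separately for each screening campaign, cut at about 15% in these data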
Target sequence (P62136 whole entry, looked up): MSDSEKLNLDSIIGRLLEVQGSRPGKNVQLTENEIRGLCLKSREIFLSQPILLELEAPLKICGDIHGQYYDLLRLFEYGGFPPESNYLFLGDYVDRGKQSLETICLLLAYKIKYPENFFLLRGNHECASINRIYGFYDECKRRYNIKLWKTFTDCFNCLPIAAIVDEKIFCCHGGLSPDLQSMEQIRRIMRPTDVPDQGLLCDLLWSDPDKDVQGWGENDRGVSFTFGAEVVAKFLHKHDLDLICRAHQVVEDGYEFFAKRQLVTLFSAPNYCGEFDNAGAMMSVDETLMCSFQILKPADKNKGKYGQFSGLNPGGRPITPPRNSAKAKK
Each line names hits and unclear results; the compound was inactive in the other large screens.

C=CCn1c(N)cc(=O)nc1SCC(=O)Nc1ccccc1	none (no result: ALR inh)
O=C1ON=C(c2ccc([N+](=O)[O-])cc2)/C1=C/c1ccccc1O	ALR inh 98 (no result: PP5 primary, PP1 inh)
COC(=O)c1ccc(N2CCN(C(C)=O)CC2)c(NC(=O)c2cccnc2)c1	none
COc1cc(/C=N/NC(=O)c2cc(-c3ccccc3Cl)nc3ccccc23)cc(OC)c1O	none
O=C(CCCN1CCC(c2ccccc2)C1)c1ccc2c(c1)OCCO2 (stereo not drawn)	none
CCC1=C2CC[C@H]3C(=O)N(c4ccccc4)C(=O)[C@H]3[C@H]2[C@@]2(C)C(=NCC3CC3)OC(=O)N2C1=O	none
COc1cc(-c2cc(C(=O)O)c3c(OC)c(OC)c(OC)cc3n2)ccc1O	Calb FLC inconclusive, ALR inh 98
CCCCC(NC(=O)CCc1c(C)c2cc3c4c(oc3c(C)c2oc1=O)CCCC4)C(=O)O (stereo not drawn)	ALR inh 95.9 (no result: PP5 primary, PP1 inh)
CC(C)(C)C1CCC(C(=O)NNC(=O)c2ccncc2)CC1 (stereo not drawn)	none
CN(C)S(=O)(=O)c1cccc(NC(=S)N/N=C/c2cc(Br)ccc2O)c1	Calb FLC 81.0, CSC inhib 76.8 (no result: ALR inh)
Cc1cc(-c2c(C(=O)N3CCOCC3)c(C)nn2-c2cccc(C(F)(F)F)c2)no1	none
c1ccc(CNc2nc(-c3cccs3)nc3ccccc23)nc1	none
O=c1c(Cc2ccc(F)cc2)c(O)ccn1C1CC1	none
Cc1ccc(-n2[nH]c(C)c(C=NC34CN5CN(CN(C5)C3)C4)c2=O)cc1C	none
O=C(Nc1cc(F)ccc1F)C1CCN(S(=O)(=O)c2cccc3nonc23)CC1	none
Cc1ccc(C=Nc2ccccc2C(N)=O)s1	CSC inhib 77.6 (no result: ALR inh)
COc1ccc(NC(=O)CC2C(=O)N(c3ccc(Cl)cc3)C(=S)N2CCc2ccncc2)cc1 (stereo not drawn)	none
O=C(NCc1ccccn1)c1cccc(S(=O)(=O)Nc2ccc(SC(F)F)cc2)c1	ALR inh 97.6
CC1(C)CC(=O)C2=C(C1)Nc1ccccc1NC2c1cccnc1 (stereo not drawn)	ALR inh inconclusive
CC1(C)OC(c2ccccc2)=C/C(=C/C=N/NC(=O)c2ccncc2)O1	ALR inh 98.1
CCC(=O)Nc1sc2c(c1C(N)=O)CCC2	none
O=S(=O)(NCCOCCNS(=O)(=O)c1ccccc1)c1ccccc1	none
CC(C)=CCC/C(C)=C/C=N/NC(=O)c1ccccc1[N+](=O)[O-]	none
O=C(Cn1cc([N+](=O)[O-])cn1)NCc1ccccc1	none
Cc1snnc1C(=O)NC(=S)Nc1ccccc1	ALR inh 92.1
Cc1noc(NS(=O)(=O)c2ccc(NC(=O)c3cnc4n(c3=O)CCS4)cc2)c1C	ALR inh 99
OCCN1CCN(C2Cc3cc(Cl)ccc3Sc3ccc(Cl)cc32)CC1 (stereo not drawn) (tested in a mixture with another compound)	PP1 inh 15 (no result: CSC inhib)
O=c1cc(N=Nc2ccc(Cl)cc2)[nH]c(=O)[nH]1	CSC inhib 116.5
COc1ccccc1C1c2ccc3ccccc3c2Oc2ncn(CCN(C)C)c(=N)c21 (stereo not drawn)	CSC inhib 85
CCNC(=O)CN(c1ccc(C)cc1)S(=O)(=O)c1ccccc1	none (no result: ALR inh)
COC(=O)c1cn(NC(=O)c2cc([N+](=O)[O-])ccc2F)c(=O)c2ccccc12	ALR inh 96
CCc1ccc(-c2nc(CSCC(=O)NCCCN3CCCC3=O)c(C)o2)cc1	ALR inh 99
COc1ccc(/C=C/C(=O)c2ccc([N+](=O)[O-])o2)cc1OC	CSC inhib 78.2
COc1ccccc1/C=C1\SC(=O)N(CCC(=O)NCCCn2ccnc2)C1=O	CSC inhib 97.3
CC(=O)Nc1ccc(-c2csc(NNC(=O)c3ccc(C)cc3)n2)cc1	none
COc1ccc(/C=C/C(=O)O)cc1S(=O)(=O)N1CCC(Cc2ccccc2)CC1	none
CCn1c(Sc2nc(C)nc3scc(-c4cccs4)c23)n[nH]c1=O	Calb FLC 95.3
Cc1cnc(NC(=O)Cc2ccc(S(=O)(=O)N3CCOCC3)s2)s1	ALR inh 92.2 (no result: Calb FLC, PP5 primary, PP1 inh)
COc1ccc(C)cc1NC(=O)CN(C)S(=O)(=O)c1ccc2c(c1)CCCN2C(C)=O	none
Cc1cccc(C)c1NC(=O)CSc1nc(N2CCOCC2)nc(N2CCOCC2)n1	none
COc1ccc(-c2nnc(NC(=O)c3ccc(S(=O)(=O)N4CCc5ccccc5C4)cc3)o2)cc1	Calb FLC 97 (no result: CSC inhib)
C#CCOCCOCCOCCNc1nc(N2CCN(C(=O)CCCCCCCCCCNC(=O)[C@@H](CCC(=O)O)n3cc(CCCCCN)nn3)CC2)nc(N2CCN(C(=O)CCCCCCCCCCNC(=O)[C@H](CO)n3cc(CCCCCN)nn3)CC2)n1	PP1 inh 15.3 (no result: Calb FLC)
Cc1snc(S(=O)(=O)/C(C#N)=N\Nc2ccccc2)c1C#N	none
CCOC(=O)/C(C#N)=C\c1ccc(O)c(OC)c1	ALR inh 99
CC(=O)N1CCN(c2ccc(NC(=O)c3ccc(C(C)(C)C)cc3)cc2)CC1	Calb FLC 109.5
Cc1cc(N/N=C/c2ccccc2[N+](=O)[O-])nc(-n2nc(C)cc2C)n1	none
O=C(Cc1ccc([N+](=O)[O-])cc1)Nc1ccc2c(c1)C(=O)NC2=O	none
Cc1cccc(OCc2nnc(SC(C)C(=O)O)n2Cc2ccccc2)c1 (stereo not drawn)	none
Cc1ccc(-c2ccc(SCC(=O)c3ccccc3)nn2)cc1	none
COc1cccc(CNC(=O)c2ccc(NS(=O)(=O)c3ccc4[nH]c(=O)[nH]c4c3)cc2)c1	none (no result: Calb FLC)
COc1ccc(Cl)cc1N1CCN(CCNC(=O)Nc2ccccc2C)CC1	none
Oc1ccc(N2CCN(c3ncnc4sc(-c5ccccc5)cc34)CC2)cc1	Calb FLC 100.2 (no result: CSC inhib, PP5 primary, ALR inh, PP1 inh)
Cc1nc(SCC(=O)c2ccccc2)n[nH]1	ALR inh 90.0
O=c1cc(CN2CCN(c3ccccc3O)CC2)nc2sccn12	ALR inh 99 (no result: CSC inhib)
Cc1c(CN(C)C)c2c(n1Cc1ccccc1)C(=O)c1ccccc1-2	none
COc1cccc(-c2nc(CS(=O)(=O)CC(=O)N3CCN(C4CCCCC4)CC3)c(C)o2)c1	ALR inh 99
Cc1ccc(S(=O)(=O)c2nc(S(C)(=O)=O)sc2NCC2CCCO2)cc1 (stereo not drawn)	none
c1cc(C2CCCCC2)ccc1Oc1nc(N2CCOCC2)nc(N2CCOCC2)n1	none
Cc1cc(NS(=O)(=O)c2ccccc2)cc(Cl)c1O	ALR inh 99
COc1cccc(-n2c(CCn3nc(C)c([N+](=O)[O-])c3C)n[nH]c2=S)c1	ALR inh 85
O=C(Nc1nc(-c2ccccc2)cs1)C1COc2ccccc2O1 (stereo not drawn)	none
Cc1cc2[nH]c(=O)c(=O)[nH]c2cc1S(=O)(=O)N1CCN(c2ccccc2)CC1	ALR inh 97
CCOc1ccc(NC2CCN(C(C)=O)CC2)cc1	ALR inh 91
Cc1ccc(N2C(=O)N(CC(=O)NC(c3ccccc3)c3ccccc3)C(=O)C2C)cc1 (stereo not drawn)	none
N#CCC(=O)Nc1sc2c(c1C(N)=O)CCCC2	ALR inh 90
O=C(O)Cc1ccc(C(=O)CSc2ccccc2)s1	ALR inh 98
CCC(=O)N1CCc2cc(S(=O)(=O)CCC(=O)O)ccc21	none
CSc1ccc(/C=N/n2c(C3CCCCC3)n[nH]c2=S)cc1	none
COc1ccc(N2CCN(C(=O)c3ccccc3N(C)S(=O)(=O)c3ccccc3)CC2)cc1	ALR inh 90.0
CCNc1nc(CSc2ccccc2)nc2sc(C)c(C)c12	ALR inh 82.8
CC(CCc1ccccc1)NC(=O)CN1CCSc2ccccc21 (stereo not drawn)	ALR inh 98.9 (no result: CSC inhib)
COc1ccc(NC(=O)CC2C(=O)N(C)C(=S)N2Cc2ccncc2)cc1 (stereo not drawn)	none
